Assay outcomes deposited in PubChem by The Scripps Research Institute Molecular Screening Center.
In the library only some 3.5% were active in any assay of this set; here they are far more common.
GPR151 ag: activates the human receptor GPR151; PathHunter beta-arrestin GPR151 cells, luminescence; 650,000 compounds, 1% hits; activation, % at 11.2 µM; Q8TDV0; in the data active means activation above about 4.9%
Target sequence (Q8TDV0 whole entry, looked up): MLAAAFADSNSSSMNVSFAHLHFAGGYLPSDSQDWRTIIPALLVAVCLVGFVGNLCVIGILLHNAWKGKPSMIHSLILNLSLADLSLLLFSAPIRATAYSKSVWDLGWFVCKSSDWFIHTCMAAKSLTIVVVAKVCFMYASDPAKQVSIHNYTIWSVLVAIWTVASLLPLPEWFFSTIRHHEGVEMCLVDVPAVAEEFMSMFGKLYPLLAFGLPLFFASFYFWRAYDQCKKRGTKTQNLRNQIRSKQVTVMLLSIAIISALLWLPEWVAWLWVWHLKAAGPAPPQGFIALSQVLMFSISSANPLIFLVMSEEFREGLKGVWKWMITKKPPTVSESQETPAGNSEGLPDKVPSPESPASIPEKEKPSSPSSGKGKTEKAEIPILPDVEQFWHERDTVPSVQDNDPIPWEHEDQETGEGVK
TEAD-YAP block: TEAD-YAP interaction inhibition. 640,000 compounds, 1.4% hits. AID 1259422. HEK-TIYL cells, TEAD-Gal4/YAP UAS-luciferase luminescence. inhibition, % at 9.12 µM; in the data active means inhibition above about 32%
FBW7 act: human FBW7 E3 ligase activation, primary screen; AID 1259310; normalized activity (activation), % at 26.1 µM; 650,000 compounds, 0.13% hits; Q969H0; AlphaScreen FBW7–phospho-cyclin E peptide binding, activator screen; in the data active means normalized activity above about 1.9%;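 further: purified mutant Fbw7 with reduced substrate affinity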
MITF inh: inhibitors of human MITF. AlphaScreen MITF homodimerization, bead proximity signal. inhibition, % at 2.6 µM. 650,000 compounds, 0.91% hits. AID 1259374; in the data active means inhibition above about 50%
Of the large screens only hits and unclear results are named; the others gave an inactive call.

O=C(O)c1ccc(NC(=O)c2ccc(Oc3ccccc3)cc2)cc1	TEAD-YAP block 39.1
O=C(O)/C=C\C(=O)N1CCN(Cc2ccc3c(c2)OCO3)CC1	none
CC(=O)Nc1c2c(nn1-c1nc3ccccc3s1)CCC2	none
COc1cc(-c2c3cc(O)c(=O)cc-3oc3cc(O)c(O)cc23)ccc1C	MITF inh 106.2
Cc1ccc(C(=O)c2sc3nc4c(cc3c2N)CCC4)c(C)c1	FBW7 act 2.0
O=C(Nc1cc2cc(Cl)cc([N+](=O)[O-])c2oc1=O)c1ccccc1	none
CC1CCCN(c2ncnc(N)c2[N+](=O)[O-])C1 (stereo unspecified)	TEAD-YAP block 62.3
COc1cc(/C=C2\C(=O)ON=C2C)cc(Br)c1O	MITF inh 81
CCn1c(=O)cc(SCC(=O)NCc2ccc(F)cc2)c2ccccc21	TEAD-YAP block 45
CN(CC(=O)Nc1ccc(F)cc1)C(=O)CCl	TEAD-YAP block 42.4
Cc1nc2cc(-c3ccccc3)nn2c(N)c1-c1ccccc1	TEAD-YAP block 37
CNc1nc2cc([N+](=O)[O-])c([N+](=O)[O-])cc2nc1NC	TEAD-YAP block 57
COc1ccccc1NC(=O)CN1CCN(CC(=O)Nc2ccccc2OC)CC1	none
CC(C)C(=O)Nc1ccc2nn(-c3ccccc3)nc2c1	TEAD-YAP block 46
CCCC(=O)Nc1cc(C)c(NC(=O)C(C)C)cn1	none
Cc1nc(NCc2cccnc2)c2c(C)c(C)sc2n1	none
CCc1ccccc1NC(=O)CN(C)C(=O)CCl	TEAD-YAP block 79
COC(=O)C1=C(C)NC(=O)NC1c1cc(Br)c(OC)c(OC)c1 (stereo unspecified)	none
CCOc1ccc(NC(=O)C2CC(=O)N(Cc3ccc4c(c3)OCO4)C(=Nc3ccc(OC)cc3)S2)cc1 (stereo unspecified)	none
N#Cc1cc(-c2ccnc(Nc3ccc(CN4CCCCC4)cc3)n2)cc(N2CCOCC2)c1	TEAD-YAP block 36.3
CCN1/C(=C\C(C)=O)Sc2ccc3ccccc3c21	none
CC(=O)N1CCc2c(sc(NC(=O)Cc3cccc4ccccc34)c2C#N)C1	TEAD-YAP block 54
Cc1cc(-c2ccc(S(=O)(=O)N3c4ccccc4CC3C)cc2)on1 (stereo unspecified)	TEAD-YAP block 61
COc1ccc(-c2nc3ccccc3c(=O)n2NCc2cccc(Oc3ccccc3)c2)cc1	TEAD-YAP block 78
OCC#CCSc1ncnn1-c1ccccc1	FBW7 act 7.2
O=C(Oc1ccc(N2C(=O)C=CC2=O)cc1)c1cccc2ccccc12	FBW7 act 1.9
Cc1cc(N/N=C/c2ccc(O)cc2O)nc(-c2ccccc2O)n1	TEAD-YAP block 43
N#C/C(=C\c1ccc(OCC(=O)NCC2CCCO2)cc1)C(=O)NC1CCCCC1 (stereo unspecified)	none
COc1ccc(-c2cc(=O)c3cc(O)ccc3o2)cc1	TEAD-YAP block 43.1
CSc1ccc(/C=N\NC(=O)c2ccccn2)cc1	TEAD-YAP block 49.3
Cc1nc(NCC2CC2)sc1-c1ccn(CCN2CCOCC2)n1	none
CN1C(=O)C(=Cc2ccccc2OCC(=O)Nc2ccccc2)C(=O)N(C)C1=S	none
O=C(N/N=C/c1cc2ccccc2cc1O)c1ccncc1	TEAD-YAP block 87.8, MITF inh 53.5
O=C(Nc1nc(-c2c[nH]c3ccccc23)cs1)c1n[nH]c(=O)c2ccccc12	TEAD-YAP block 36.2
CCN1CCN(CCOc2ccc(C)cc2Br)CC1	none
CS(=O)(=O)N(CC(=O)N/N=C/c1c(F)cccc1Cl)c1cccc2ccccc12	none
CCOC(=O)c1sc(NC(=O)C(C)Sc2nnc(CNC(=O)COc3ccc(Cl)cc3)n2C)c(C(=O)OCC)c1C (stereo unspecified)	none
OCc1ccccc1-c1cnn2c(N3CCOCC3)ccnc12	TEAD-YAP block 94
COc1ccc(-c2csc(NC(=O)c3cc(Cl)ccc3[N+](=O)[O-])n2)cc1C	TEAD-YAP block 53
COCC(=O)Nc1cnn(-c2ccc(C(=O)NC(c3ccccc3)c3ccncc3)cc2)c1 (stereo unspecified)	none
O=C(Nc1ccc(F)cc1)Nc1nnc(CCc2ccccc2)s1	none
Cc1nc(NCCCn2ccnc2)c2ccccc2n1	none
N#C/C(=C/c1ccc(O)cc1)c1ccc(C#N)cc1	TEAD-YAP block 45
CC(C)N1CCN(Cc2cccc(OCCO)c2)CC1CCO (stereo unspecified)	none
CCOc1ccc(NC(=O)C2=C(C)NC(=O)NC2c2ccc(C)cc2)cc1 (stereo unspecified)	TEAD-YAP block 33.2
Cc1ccc(-c2cnn3c(N4CCC(O)CC4)ccnc23)cc1C	none
Cc1cccc(NC(=O)C2C(=O)N(C)C3(C)CC2c2ccccc2O3)c1 (stereo unspecified)	none
COc1cc(OCc2cccc(C(=O)O)c2)ccc1C=C1C(=O)NC(=S)NC1=O	TEAD-YAP block 86
COc1ccc(/C=C/C(=O)Nc2ccc([N+](=O)[O-])cc2OC)cc1Br	none
COc1cc(/C=C2\C(=O)ON=C2C)ccc1O	MITF inh 60
CN(c1ccccc1)c1ccc(C2NN=C(c3ccccc3)S2)cc1 (stereo unspecified)	FBW7 act 2.1
Cc1nn(C2CCS(=O)(=O)C2)c(Cl)c1/C=C/c1nc2ccccc2s1 (stereo unspecified)	TEAD-YAP block 94.7
Cc1c(Cl)cccc1NC(=O)CSc1ccc(-c2ccncc2)nn1	none
Cc1ccc(C(=O)NCCOc2ccccc2)cc1	TEAD-YAP block 73
O=C1CN(Cc2ccccc2)CC(=O)N1	none
COc1cc(NC(=O)c2ccc3nc(-c4c(C)nn(C)c4C)sc3c2)cc(OC)c1OC	TEAD-YAP block 35
COc1cc(Cl)cc(/C=N/NC(=O)c2ccccc2O)c1O	TEAD-YAP block 75
O=C1N[C@@H](Cc2ccc(Cl)cc2)C(=O)N2C[C@@H](NCc3sc4ccccc4c3Cl)C[C@@H]12	none
COc1cc2cc(C#N)c(SCC(=O)Nc3cccc(F)c3)nc2cc1OC	none
COc1ccc([C@@H](C)NC(=O)CCC2(Cc3cccc4ccccc34)CCC(=O)N2)cc1 (stereo partly specified)	none
Cc1cc(-c2nnc(CCC(=O)NCCc3cccc(Cl)c3)o2)no1	none
CC(C)OC(=O)CC(=O)CSc1nc(-c2cccs2)cc(-c2ccc(Cl)cc2)c1C#N	none
CC(=O)N1CCN(Cc2cccc(Cl)c2Cl)CC1	none
CCc1ncn(-c2ccc(Nc3nccc(-c4cccc(N5CCOCC5)c4)n3)cc2)n1	TEAD-YAP block 45.7
O=c1nc(N/N=C/c2ccc(Cl)cc2Cl)cn[nH]1	TEAD-YAP block 67.0
Cc1cccc(N2CCN(C(=O)c3ccc4c(c3)NC(=O)CS4)CC2C)c1 (stereo unspecified)	TEAD-YAP block 60
Cc1c(C(=O)NCc2ccccn2)sc2ncn(C)c(=O)c12	none
COc1ccc(NS(=O)(=O)c2cc(NC(=O)CNC(C)=O)ccc2N2CCCC2)cc1	TEAD-YAP block 39
CCOC(=O)N1CCN(C(=O)c2ccc(NCc3ccccc3OC)c(S(=O)(=O)Nc3cccc(C(F)(F)F)c3)c2)CC1	none
Cc1nc2c(-c3ccc(Cl)cc3)cnn2c(N)c1-c1ccccc1	TEAD-YAP block 89
COC(=O)c1ccc(NC(=O)C2CC(=O)N(CCc3ccc(OC)c(OC)c3)C(=Nc3ccc(Cl)cc3)S2)cc1 (stereo unspecified)	none
Cc1noc(C)c1-c1nc(NCc2nc3ccccc3[nH]2)c2ncn(-c3ccsc3)c2n1	none
CCOC(=O)C1=C(O)/C(=C\c2ccc3c(c2)OCO3)N=C1C	none
CCOC(=O)c1[nH]c(C)c(C(=O)Nc2ccc(Br)cc2F)c1C	none
COc1cccc(C(=O)Nc2ccc(O)c(C(=O)O)c2)c1	none
Cc1cc(C(=O)COC(=O)c2cccc(S(=O)(=O)N(C)C)c2)c(C)n1CC1CCCO1 (stereo unspecified)	none
CCCN(CCC)c1ncnc(N)c1[N+](=O)[O-]	TEAD-YAP block 60.7
